Test results as given in the supplement of paper PMC11417369.
Over roughly 25,000 sequences, “ln(normalized median fluorescence intensity)” has its median near 6.7; the highest 2% begin near 10. This is one part of a sample in which the highest values are shown more often than they occur.

What follows are sequences tested on PfHDP1 homeodomain (GST-tagged) (assay: gcPBM binding intensity (ln(normalized median fluorescence intensity)); higher = stronger DNA binding).
Outline: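 Plasmodium falciparum DNA-binding domains carrying a GST tag were expressed in E. coli and applied for 1 h, at about 25 μg on average, to an Agilent 4 × 180k array. The array held primer-extended double-stranded 36-bp intergenic genomic probes together with negative controls, and binding took place in 1× PBS with 1% milk, 0.2 mg/ml BSA, 0.5% salmon testes DNA and 0.03% Triton X-100. An Alexa488 anti-GST antibody detected bound protein, and the array was scanned at 488 nm. Binding intensity is taken as the highest Masliner-normalised natural-log median intensity across replicate spots of either probe orientation.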

Q: For “TATATATATATGTGCACACATAATAAAAAAAAAAAT [CACACA_site3831]”, which “gcPBM binding intensity (ln)” value is on record?
A: The value was 9.99.

Q: Which “gcPBM binding intensity (ln)” value does the source give for “CATACATACCTATATACACACATATAAAATAATATA [CACACA_site7290]” here?
A: Its value is 6.97.

Q: Which “gcPBM binding intensity (ln)” value does the source give for “CCCATGCATTTTTGCACACACATATATTTATAAATA [CACACA_site6785]” here?
A: Its value is 10.7.

Q: “AAATGTGAAAAAGAGTGTACCCGACTTGAAATTAAG [XGTACX_site8621]” was tested. Which “gcPBM binding intensity (ln)” value did it give?
A: Its value is 6.92.

Q: “TAATTATGCCAACACACACACACACCCAACTAAAAA [CACACA_site8823]” was tested. Which “gcPBM binding intensity (ln)” value did it give?
A: Its value is 6.96.

Q: How did the “gcPBM binding intensity (ln)” value turn out when “TTTATTTTTAACAGTGCACACATAACTTAATTATAT [CACACA_site8681]” was run?
A: The value was 9.52.

Q: For “AATGTGCAAACAAACTGTACTTTTTTTTTTTTTTTT [XGTACX_site928]”, which “gcPBM binding intensity (ln)” value is on record?
A: The value was 10.6.

Q: With “CTATATATTTTTCATTGTACACAAATTAAAGAAAAA [XGTACX_site8385]” as the sequence, how does the “gcPBM binding intensity (ln)” value read?
A: The value was 6.61.

Q: With ATATATATATATATAGTGCACATTTATATAATTATT as the sequence, how does the “gcPBM binding intensity (ln)” value read?
A: The value was 10.

Q: With “TATTTTTATATTTTTGCACACATTCTTTACTCTTCA [CACACA_site2211]” as the sequence, how does the “gcPBM binding intensity (ln)” value read?
A: Its value is 10.6.

Q: TTGTTCTTTTGAAAGGTGCAAAAGAAAAATAATTAA was tested. Which “gcPBM binding intensity (ln)” value did it give?
A: The value was 9.53.

Q: How did the “gcPBM binding intensity (ln)” value turn out when “AGTATAAATAAATCATAAACATATATATATATATAT [GTGCAC_negctrl_site356]” was run?
A: Its value is 9.35.

Q: For “AAATCAAACTTTGGTGTGCACAAATATATACATATA [GTGCAC_site9986]”, which “gcPBM binding intensity (ln)” value is on record?
A: Its value is 11.

Q: For “CCCACATAAAAAAATAAACACACATATGTATATATA [CACACA_site9040]”, which “gcPBM binding intensity (ln)” value is on record?
A: The value was 7.07.

Q: How did the “gcPBM binding intensity (ln)” value turn out when “ATATATTTGATAAGAGTGCACAAATACATACATACA [GTGCAC_site9704]” was run?
A: The value was 9.65.

Q: How did the “gcPBM binding intensity (ln)” value turn out when “ATCATTTTTAAAGGAACACACAAAAAAAATTAAAAT [CACACA_site4878]” was run?
A: Its value is 6.76.

Q: Which “gcPBM binding intensity (ln)” value does the source give for “TTAAAAAACCTTAGATGTACAGTTATATATAAAATA [XGTACX_site6688]” here?
A: The value was 6.37.

Q: Which “gcPBM binding intensity (ln)” value does the source give for “TATATTAACAAAATGGTGCAATAATTTCTATATTGT [GTGCAC_site9430]” here?
A: Its value is 10.4.

Q: How did the “gcPBM binding intensity (ln)” value turn out when “TATTTTTGTATATATTTATTCTTATTTTACAGGAAA [TGCATGCA_negctrl_site472]” was run?
A: Its value is 6.22.

Q: “TATATAACCGAGTGCACACACAAAAAAAAAGTGAAC [CACACA_site6806]” was tested. Which “gcPBM binding intensity (ln)” value did it give?
A: Its value is 10.8.

Q: Which “gcPBM binding intensity (ln)” value does the source give for “TACTTTCAAAAGATCACACATATATATATATATATA [CACACA_site5630]” here?
A: The value was 9.53.

Q: “AATATGAAATATATTACACACATTTATATGTTGAAA [CACACA_site1427]” was tested. Which “gcPBM binding intensity (ln)” value did it give?
A: Its value is 6.31.

Q: Which “gcPBM binding intensity (ln)” value does the source give for “TTTATGTATTTTTATGCACACATGCGTGGCTTATAT [CACACA_site4374]” here?
A: The value was 10.4.

Q: How did the “gcPBM binding intensity (ln)” value turn out when “TATTAAACTGGACACACACACACACCCATATATAAA [CACACA_site4579]” was run?
A: The value was 6.93.

Q: Which “gcPBM binding intensity (ln)” value does the source give for “CAATTAAATATATGAACACACATGTGAACTTTCTAT [CACACA_site3977]” here?
A: Its value is 6.36.

Q: How did the “gcPBM binding intensity (ln)” value turn out when “TGTATATGGTTTGTGCAAAAATTTATTAATGTGTAA [TGCATGCA_negctrl_site374]” was run?
A: Its value is 10.1.

Q: Which “gcPBM binding intensity (ln)” value does the source give for “AAATAATATGTAATCAAATTCACCAAACGAAAAAAA [TGCATGCA_negctrl_site33]” here?
A: The value was 6.59.

Q: “TTAGTATATACATTTGCACACATTATTTTTTAACAT [CACACA_site2618]” was tested. Which “gcPBM binding intensity (ln)” value did it give?
A: The value was 10.5.

Q: TACCAATGCATAACGGTGCAAAAAAATAAGGAATAA was tested. Which “gcPBM binding intensity (ln)” value did it give?
A: Its value is 10.3.

Q: For “TTTTTTATTTTGTGCACACACATAAAAATATATATA [CACACA_site761]”, which “gcPBM binding intensity (ln)” value is on record?
A: The value was 11.4.

Q: Which “gcPBM binding intensity (ln)” value does the source give for “TATCTCTCTTTCTGCTGTACATAAAAATTATATAAT [XGTACX_site5961]” here?
A: The value was 7.19.

Q: How did the “gcPBM binding intensity (ln)” value turn out when “TTTATTAATAGACACACACACACACGCAAAATAAAA [CACACA_site6255]” was run?
A: Its value is 7.16.

Q: For “ATATTATGTGATTGTGCACACTGGAGATTTTTTTTA [CACACA_site1453]”, which “gcPBM binding intensity (ln)” value is on record?
A: Its value is 11.2.

Q: Which “gcPBM binding intensity (ln)” value does the source give for TAATATAATGATGCAGTGCATATGTTAAAATGAAAA here?
A: Its value is 8.68.

Q: For “TACTTATTATGAAACACACACCAAAACTACAGAATA [CACACA_site6265]”, which “gcPBM binding intensity (ln)” value is on record?
A: Its value is 7.04.

Q: “TATATAGGTATCATTACACACATGTATACTTATTTG [CACACA_site7864]” was tested. Which “gcPBM binding intensity (ln)” value did it give?
A: The value was 6.47.

Q: With TTTGAATACTGAATGGTGCAAATTGTTCTCCCCATG as the sequence, how does the “gcPBM binding intensity (ln)” value read?
A: The value was 10.5.

Q: “TACATATAATATATTGCACACGTCAGAATAATATAG [CACACA_site1744]” was tested. Which “gcPBM binding intensity (ln)” value did it give?
A: The value was 10.3.

Q: With “ATTAATAATGAGTTATGTACATACATATTTTAAGAT [XGTACX_site7543]” as the sequence, how does the “gcPBM binding intensity (ln)” value read?
A: The value was 6.75.

Q: Which “gcPBM binding intensity (ln)” value does the source give for “AATGTGCACACGCGTACACACAAAAAAAGAAAAAAA [CACACA_site7031]” here?
A: The value was 10.2.

Q: For “ATATTTTACATATTTGCACACATATATTTATATACA [CACACA_site855]”, which “gcPBM binding intensity (ln)” value is on record?
A: The value was 10.7.

Q: Which “gcPBM binding intensity (ln)” value does the source give for “AGTCTGAATAAAATTACACACATATACCTATAAATA [CACACA_site6929]” here?
A: The value was 6.4.

Q: How did the “gcPBM binding intensity (ln)” value turn out when “TTTTTCTTTATTAGCACACATAATATTATATATGTG [CACACA_site2629]” was run?
A: Its value is 7.1.

Q: With “TATATATATTTTTATGCACACACAAAGAAAATTTTC [CACACA_site8931]” as the sequence, how does the “gcPBM binding intensity (ln)” value read?
A: Its value is 10.1.

Q: For “TTAACTTTTTTATATGCACACATAAACAAGGATATA [CACACA_site8932]”, which “gcPBM binding intensity (ln)” value is on record?
A: The value was 10.1.

Q: “TACATAAAATATATCACACATATAATATATATATAT [CACACA_site5834]” was tested. Which “gcPBM binding intensity (ln)” value did it give?
A: Its value is 8.54.

Q: For “TATTTACATTTATGTGCACACATTCCATTTGAAAGT [CACACA_site1954]”, which “gcPBM binding intensity (ln)” value is on record?
A: Its value is 11.

Q: With “TTTCTATAATATATATGTACATATATAATATGTCGT [XGTACX_site3676]” as the sequence, how does the “gcPBM binding intensity (ln)” value read?
A: The value was 6.58.

Q: For “TTATATTATTCGTGTGTGCACGATATTTCATAATTG [GTGCAC_site9767]”, which “gcPBM binding intensity (ln)” value is on record?
A: The value was 8.92.

Q: With “ATTTCGTAATTTATATCACACACATATATATATAAT [CACACA_site9021]” as the sequence, how does the “gcPBM binding intensity (ln)” value read?
A: The value was 6.84.

Q: For “GAAATTAAAAAATTTATGCACACTTTAAAAAAAAAA [CACACA_site3769]”, which “gcPBM binding intensity (ln)” value is on record?
A: Its value is 9.28.

Q: Which “gcPBM binding intensity (ln)” value does the source give for “TTTTTAAAAATATACACACACAGATATTATATATAT [CACACA_site786]” here?
A: Its value is 6.94.

Q: Which “gcPBM binding intensity (ln)” value does the source give for “TCAAGTATTAAAATGGGTACATAAATATGTGTATAT [XGTACX_site5884]” here?
A: Its value is 6.63.

Q: With “AATTTTATTCATTGAGCACACAAAATAAATTATCAA [CACACA_site9079]” as the sequence, how does the “gcPBM binding intensity (ln)” value read?
A: Its value is 6.73.

Q: For “ATTTTACATATTTGCACACATATATTTAAATACATA [CACACA_site4627]”, which “gcPBM binding intensity (ln)” value is on record?
A: Its value is 10.8.

Q: Which “gcPBM binding intensity (ln)” value does the source give for “AAAATATAATATAATGCACACATAAAACAAAAAAAA [CACACA_site8989]” here?
A: The value was 9.76.

Q: For “ATAGTATATCAAAATTTGTAAATCATTCTCAATAAA [CACACA_negctrl_site430]”, which “gcPBM binding intensity (ln)” value is on record?
A: The value was 5.94.

Q: For “TATTTATTTTTTTGCACACATATTTTACATTTTAAT [CACACA_site3181]”, which “gcPBM binding intensity (ln)” value is on record?
A: Its value is 10.8.

Q: Which “gcPBM binding intensity (ln)” value does the source give for “ATATAATATATGTATACACACATATTATATAATATT [CACACA_site3699]” here?
A: Its value is 6.46.

Q: How did the “gcPBM binding intensity (ln)” value turn out when “TAATAATATATTTGTAGTACACAATTTTTTATAACT [XGTACX_site3951]” was run?
A: The value was 6.34.
